Compounds without any hit were thinned out: in the full panel of roughly 83,000, 20% have a hit.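 Cell lines were cultured in 96-well plates, exposed to a single compound concentration, and assessed for percent growth 48 hours later.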 A number with no mark means an inactive call. The source made the active and inactive calls. Rule for the calls: active = growth percent below 10; inactive = the rest.
Legend:
Assay in all cases: NCI-60 one-dose screen, 48 h (100 = growth as untreated, 0 = no growth, -100 = all killed)
SK-MEL-2 melanoma = details: 10 µM unless noted
EKVX NSCLC = details: 10 µM
SN12C renal = details: 10 µM unless noted
UO-31 renal = details: 10 µM unless noted
TK-10 renal = details: 10 µM unless noted
ACHN renal = details: 10 µM unless noted
CAKI-1 renal = details: 10 µM unless noted
A498 renal = details: 10 µM unless noted
CCRF-CEM leukemia = details: 10 µM
MOLT-4 leukemia = details: 10 µM unless noted

SMILES | growth (SK-MEL-2 melanoma) | growth (EKVX NSCLC) | growth (SN12C renal) | growth (UO-31 renal) | growth (TK-10 renal) | growth (ACHN renal) | growth (CAKI-1 renal) | growth (A498 renal) | growth (CCRF-CEM leukemia) | growth (MOLT-4 leukemia)
COC1(OC)N=C(N)C2(C#N)C3(C(=O)Nc4ccccc43)C12C#N (stereo not given) | 83.5% | 77.4% | 93.8% | 52.9% | 98% | 67.3% | 21.3% | -9.49% (active) | 77.8% | 88.7%
CCOc1ccc2nc3ccc(Cl)cc3nc2c1 | 97.5% | 75% | 100% | 74.9% | 95.1% | 94.6% | 124% | 83.3% | -0.816% (active) | 50.8%
CC([C@H]1CCC2C3CCC4C[C@@H](N)CC[C@]4(C)C3CC[C@@]21C)N(C)C (stereo not given in full) | 91.7% | 69.4% | 75.8% | -4.26% (active) | 109% | 78.1% | 48.8% | 89.4% | 42.3% | 38.6%
COc1cc2ncnc(Nc3ccc4c(cnn4C(=O)Nc4ccccc4)c3)c2cc1OC | 103% | 85.2% | 82.1% | 65.3% | 72.3% | 94.2% | 76.9% | 65.1% | 31.6% | 80.8%
O=C(N/N=C/c1ccccc1Cl)c1cccc2ccccc12 | 108% | 99.6% | 94.9% | 91.5% | 113% | 105% | 96.8% | 85.4% | 88.3% | 112%
O=C(/C=C/c1cccc(O)c1)c1cccc(-n2cc(-c3ccc(Cl)cc3)[nH]c2=O)c1 | -45.5% (active) | 1.79% (active) | -47% (active) | -78.3% (active) | 0.394% (active) | -80.6% (active) | -53.9% (active) | 61.7% | -4.75% (active) | -29% (active)
COc1cc([C@@H]2c3cc4c(cc3[C@H](O)[C@H]3COC[C@@H]23)OCO4)cc(OC)c1OC | 89.3% | 109% | 90.5% | 53.9% | 94.4% | 78.2% | 62.3% |  |  | 
Cc1c(C(N)=O)sc2c1c(=O)n(Cc1ccccc1)c1nnc(S(C)(=O)=O)n21 | 80.6% | 98% | 80.3% | 85.6% | 93.1% | 100% | 86.5% | 95.5% |  | 
COc1ccc(Cn2cc3c(c2-c2ccc(O)cc2)CCc2cnoc2-3)cc1 | 43.7% | 28.3% | 40.8% | 35.4% | 72.8% | 34.1% | 15.3% | -1.96% (active) | 14.1% | 24.3%
CC(=O)Nc1nc(C)c(C(=O)NNC(=O)Nc2ccccc2)s1 | 29.9% | 153% | 92.3% | 77.7% | 159% | 93.3% | 140% | 90.7% | 79.8% | 115%
CC(=O)Nc1nc(C)c(C(=O)N/N=C/N2CCCCC2)s1 | 15.3% | 112% | 106% | 98.7% | 144% | 116% | 132% | 119% | 94.6% | 130%
CC1(C)Oc2cc3oc(=O)ccc3cc2C[C@@H]1OCCOS(=O)(=O)c1ccc(C#N)cc1 | 102% | 107% | 91.5% | 83.5% | 101% | 95.2% | 86.3% | 79.6% | 98.6% | 92%
Clc1ccc(N/N=C(/c2ccccc2)c2ccccn2)nc1 | 63.5% | 18.5% | 47.3% | 28.3% | 37.3% | 24.1% | 36.2% | 52.7% | 14.2% | 6.84% (active)
NC(=O)c1c(Nc2ccccc2)nn2cc(-c3nc4ccccc4s3)c(N)nc12 | 100% | 89.5% | 95.5% | 81.3% | 124% | 96.3% | 86.2% | 92.5% | 99.2% | 93.3%
c1ccc(C(=NNc2nc3ccccc3o2)c2ccccn2)nc1 | 37.7% | 8% (active) | 16.1% | 2.19% (active) | 41.8% | 8.01% (active) | 5.09% (active) | -27% (active) | 3.17% (active) | 12.3%
COc1cc2ncnc(-n3ncc4cc(NC(=O)Nc5ccccc5)ccc43)c2cc1OC | -4.23% (active) | -1.75% (active) | 3.79% (active) | -44.4% (active) | -41.1% (active) | 17.1% | 16.1% | -33.4% (active) | 22.9% | 3.89% (active)
CC(O)C(N)=O (stereo not given) | 111% | 99.6% | 106% | 97% | 108% | 104% | 95.6% | 103% | 102% | 110%
Cc1ncc(C(=O)Nc2ccc(CN3CCN(C)CC3)c(C(F)(F)F)c2)cc1C#Cc1c(N)ncc2ccc(F)cc12 | 0.14% (active) | -7.75% (active) | 19.1% | 6.12% (active) | -89.2% (active) | -15.8% (active) | 20.8% | -65.1% (active) | -47.6% (active) | -57.9% (active)
C#CCCCCCCC[C@@H]1OC(=O)[C@H]([C@@H](C)CC)NC(=O)[C@H]([C@@H](C)CC)NC(=O)CC(=O)[C@@H]1C | 106% | 97.8% | 98.5% | 67.3% | 117% | 94% | 71.4% | 92.7% | 89.8% | 80.3%
COC(=O)c1ccc2[nH]c(O)c(C(=Nc3ccc(N(C)C(=O)CN4CCN(C)CC4)cc3)c3ccc([N+](=O)[O-])cc3)c2c1 | 43.2% | 88.1% | 27.4% | 65.6% | 72.2% | 54.3% | 19% | 25.9% | 21.2% | 8.41% (active)
Cc1ccc(C(C)C)c(OCc2ccc(C(=O)N/N=C/c3cccc(O)c3O)cc2)c1 | 71.5% | 49.1% | 35% | 16.1% | 74% | 12.8% | 31.6% | 90.2% | 6.92% (active) | 7.88% (active)
C/C=C(/C)C(=O)OC1C=C(CO)C(=O)C(OC(=O)C2(C)OC2C)C1C(C)C (stereo not given) | -49.7% (active) | -11.8% (active) | -44.4% (active) | -96.3% (active) | -31.8% (active) | -96.8% (active) | -23.6% (active) | 1.46% (active) | 1.28% (active) | -3.66% (active)
CCOC(=O)CNS(=O)(=O)CC(=O)c1ccccc1 | 128% | 90.3% | 84.2% | 86.6% | 80.9% | 99.5% | 93% | 117% | 105% | 109%
Cc1nc(N)sc1C(=O)NCCO | 12.8% | 113% | 101% | 80.2% | 112% | 103% | 129% | 119% | 60.6% | 155%
O=S(=O)(O)CCI | 102% | 119% | 105% | 95.4% | 95.7% | 112% | 107% | 90.7% | 106% | 120%
OCC(O)C(O)CC1SCCS1 (stereo not given) | 107% | 97.2% | 97.9% | 78% | 96.5% | 103% | 98% | 101% | 90.6% | 84.8%
Cc1nn(-c2ccccc2)c(N)c1N=C1NC(=O)/C(=C/c2ccc(Cl)cc2)S1 | 100% | 90.8% | 85.8% | 73% | 104% | 87.3% | 66.8% | 68.6% | 68.2% | 87.9%
C/C=C(/C)C(=O)OC1C=C(CO)C(=O)C(OC(=O)/C(C)=C\C)C1C(C)C (stereo not given) | -48.9% (active) | -55.1% (active) | -56.9% (active) | -100% (active) | -88.8% (active) | -100% (active) | -98.7% (active) | -77.6% (active) | -3.36% (active) | -16.8% (active)

— PubChem BioAssay (NCI)
